Several values for one entry are separate records, joined by “and”; a condition that tells them apart may be missing. Equal entries are not always repeated. For some assays here: Entries with a potency or affinity are not part of this list.
Tests used:
[1] = test system: Staphylococcus aureus; assay: Antibacterial activity against Staphylococcus aureus MRSA ATCC 43300 (CO-ADD:GP_020); MIC in CAMBH media using NBS plates, by Resazurin F(560/590); assay type: functional; details: Concentration 20 uM, ASSAY_TEST Inhibition of Bacterial Growth, detection method Resazurin, Fluorescence (ex560/em590), MEDIA CAMHB, plate type 384well, CORNING #3640, time 18 hr
[2] = test system: Acinetobacter baumannii; assay: Antibacterial activity against Acinetobacter baumannii ATCC 19606 (CO-ADD:GN_034); MIC in CAMBH media using NBS plates, by Resazurin F(560/590); assay type: functional; details: Concentration 20 uM, ASSAY_TEST Inhibition of Bacterial Growth, detection method Resazurin, Fluorescence (ex560/em590), MEDIA CAMHB, plate type 384well, CORNING #3640, time 18 hr
[3] = test system: Escherichia coli; assay: Antibacterial activity against Escherichia coli ATCC 25922 (CO-ADD:GN_001); MIC in CAMBH media using NBS plates, by Resazurin F(560/590); assay type: functional; details: Concentration 20 uM, ASSAY_TEST Inhibition of Bacterial Growth, detection method Resazurin, Fluorescence (ex560/em590), MEDIA CAMHB, plate type 384well, CORNING #3640, time 18 hr
[4] = test system: Klebsiella pneumoniae; details: Concentration 20 uM, ASSAY_TEST Inhibition of Bacterial Growth, detection method Absorption (OD600), MEDIA CAMHB, plate type 384well, NBS, CORNING #3640, time 18 hr
[5] = test system: Candida albicans; details: 20 µM
[6] = test system: Cryptococcus neoformans; details: Concentration 20 uM, ASSAY_TEST Inhibition of Fungal Growth, detection method Resazurin, Absorption (OD600-OD570), plate type 384well, NBS, CORNING #3640

Row | SMILES | Inhibition [1] [%] | Inhibition [2] [%] | Inhibition [3] [%] | Inhibition [4] [%] | Inhibition [5] | Inhibition [6] [%] | Inhibition ([1]; 18 h, 20 µM) | Inhibition ([2]; 18 h, 20 µM) | Inhibition ([4]; 20 µM) | Inhibition ([6]; 20 µM)
1 | Cc1cc(C)c(C#N)c(Sc2nc(C)c([N+](=O)[O-])c(C)c2C#N)n1 | 33.8 | 4.2 | 1.58 | 21.76 | 8.27% | 2.92 |  |  |  | 
2 | NC(=O)SCC(=O)Nc1ccccc1C(=O)O | 2.18 | 6.48 | -0.39 | 23.65 | 9.98% | -3.81 |  |  |  | 
3 | Cn1c(=O)c2c(ncn2CCOC(=O)C(C)(C)Oc2ccc(Cl)cc2)n(C)c1=O [THEOFIBRATE] | -5.55 | -11.51 | 14.7 | 11.96 | 0.53% | -5.77 |  |  |  | 
4 | c1ccc(-n2ncc3cccnc32)cc1 | 6.65 | -2.45 | 7.04 | 9.31 | -0.36% | -9.65 |  |  |  | 
5 | Oc1ccc(/N=N/c2ccccc2)c(O)c1/N=N/c1ccccc1 | -22.17 | 3.79 | -20.22 | -6.85 | 8.07% | 33.55 |  |  |  | 
6 | Cc1cccc(C)c1NC(=O)NCc1ccco1 | -11.45 | 7.13 | 6.33 | 8.14 | 2.89% | -10.4 |  |  |  | 
7 | O=S1(=O)CCN(Cc2ccccn2)CC1 | 22.86 | 16.69 | 26.77 | 2.99 | 2.84% | 12.19 |  |  |  | 
8 | O=c1[nH]c(=S)c2nc(S)n(-c3ccccc3)c2[nH]1 | 13.04 | 12.41 | 5.84 | 9.43 | 0.52% | -6.47 |  |  |  | 
9 | O=[N+]([O-])c1ccc(-c2ncc(-c3ccc(Br)cc3)o2)cc1 | 5.59 | 6.16 | 2.7 | 5.71 | 5.85% | -3.69 |  |  |  | 
10 | Cn1nc(SCc2ccccc2)c(=O)n(C(c2ccccc2)c2ccccc2)c1=O | 19.74 | -15.03 | 11.55 | 5.74 | 11% | -0.62 |  |  |  | 
11 | Oc1ccccc1-c1nnco1 [FENADIAZOLE] | 4.3 | -3.75 | 4.12 | 8.02 | 0.92% | -7.26 |  |  |  | 
12 | NC1=NC(c2ccc(Cl)cc2)N(c2ccc(S(N)(=O)=O)cc2)C(N)=N1 (centres undefined) | -8.08 | 15.66 | 1.13 | 8.28 | -0.99% | -3.51 |  |  |  | 
13 | O=c1ccn2c(n1)SC(c1ccccc1)C2 (centres undefined) | 9.54 | 7.52 | 0.87 | 5.49 | 4.6% | -10.89 |  |  |  | 
14 | CCCNC(=O)c1ccc(S(N)(=O)=O)cc1 | 24.95 | -15.44 | 7.13 | 13.6 | -0.57% | -5.61 |  |  |  | 
15 | Cc1cc2nc3ccc(N(C)C)cc3[s+]c2cc1N.[Cl-] [TOLONIUM CHLORIDE] | -5.05 | -12.21 | 2.47 | 19.75 | 1.87% | -7.34 |  |  |  | 
16 | CCCCSc1nc(O)cc(C(=O)O)n1 | 3.28 | -12.23 | 5.2 | 7.02 | 2.48% | -8.23 |  |  |  | 
17 | COc1ccccc1C1OC2=Nc3cc([N+](=O)[O-])ccc3NC2=C1O (centres undefined) | 8.5 | -1.62 | 2.79 | 1.15 | 0.19% | -4.37 |  |  |  | 
18 | COc1cc(/C=N/N=c2\[nH]c3c(=O)n(C)c(=O)n(C)c3[nH]2)ccc1O | 15.24 | -6.89 | 14.34 | -8.37 | 48.3% | 33.61 |  |  |  | 
19 | Cc1nn(-c2ccccc2)c2c1C(c1ccc([N+](=O)[O-])cc1)C(C#N)=C(N)O2 (centres undefined) | 11.47 | 2.7 | 1.25 | 12.44 | -1.55% | -5.09 |  |  |  | 
20 | N#C/C(=C\c1cccnc1)c1ccc(Br)cc1 | -11.66 | -1.77 | -11.06 | 8.56 | 35.8% | -4.26 |  |  |  | 
21 | Cc1nc2ccc(Cl)cn2c1[N+](=O)[O-] | 1.58 | 13.48 | -8.75 | 13.85 | 5.38% | -3.42 |  |  |  | 
22 | COCC(=O)Oc1cc(-c2ccc(C)cc2C)c(OC(=O)COC)c(-c2ccc(C)cc2C)c1 | 8.14 | -8.27 | 6.56 | 4.04 | 7.18% | -1.11 |  |  |  | 
23 | CCN(CC)CCN1C(=O)c2cccc3cc(N)cc(c23)C1=O | -0.77 | 7.97 | 10.46 | 12.53 | -0.17% | -5.58 |  |  |  | 
24 | Nc1n[nH]c(CO)n1.O=C(O)CO | 4.42 | -8.74 | 3.45 | 8.84 | 0.2% | -5.13 |  |  |  | 
25 | COC1OC(CO)C(N=C(C)C)C1O (centres undefined) | -11.36 | -14 | 0.14 | 2.78 | 0.83% | -10.33 |  |  |  | 

Row | SMILES | Inhibition [1] [%] | Inhibition [2] [%] | Inhibition [3] [%] | Inhibition [4] [%] | Inhibition [5] | Inhibition [6] [%] | Inhibition ([1]; 18 h, 20 µM) | Inhibition ([2]; 18 h, 20 µM) | Inhibition ([4]; 20 µM) | Inhibition ([6]; 20 µM)
26 | Nc1ccc(C(=O)Nc2cccc(N)c2)cc1 | 4.61 | -10.29 | 5.56 | 4.23 | 0.06% | -9.54 |  |  |  | 
27 | Nc1nc(=S)ss1 | 5.79 | -17.7 | 2.29 | 13.54 | 3.85% | -5.25 |  |  |  | 
28 | O=C1c2ccccc2C2=C3C(O)=NN=C3CCN12 | 13.67 | 14.87 | 4.79 | 9.82 | 5.2% | -1.84 |  |  |  | 
29 | CC(C)(C)C(=O)/C=C/c1ccc(Oc2ccccc2)cc1 | 7.11 | -6.09 | -4.94 | 20.89 | 4.03% | -10.02 |  |  |  | 
30 | N#C/C(=C\c1ccc[nH]1)C(=O)c1ccccc1 | 9.96 | 7.21 | 0.79 | 8.89 | 10.3% | -7.32 |  |  |  | 
31 | OC(COc1cccc2ccccc12)CN1CCN(c2ccc(Cl)cc2)CC1 (centres undefined) |  |  |  |  | 1.46% and -1.63% |  | 7.27% and -7.63% | 6.27% and 10.91% | 26.3% and 15.3% | -9.84% and -9.74%
32 | COc1cc(-c2ccc(Nc3ccccc3C(=O)O)c(OC)c2)ccc1Nc1ccccc1C(=O)O | 0.05 | 8.67 | 4.59 | -0.01 | -0.13% | -0.24 |  |  |  | 
33 | O=C(NN1CCCCC1)NN1CCCCC1 | 9.98 | 7.95 | 2.92 | -4.05 | 1.96% | -2.31 |  |  |  | 
34 | CS/C(=C\c1ccc(C(=O)c2ccc(C)cc2)n1C)[S+](C)[O-] (centres undefined) | 7.5 | 7.53 | 1.09 | 18.35 | 3.75% | 1.32 |  |  |  | 
35 | O=C1COc2cccnc2N1 | 8.1 | -14.05 | 0.48 | 27.65 | 4.29% | -2.63 |  |  |  | 
36 | Cc1cc(=O)oc2cc(OS(C)(=O)=O)ccc12 | -6.24 | -3.66 | 13.01 | 7.19 | 0.46% | -11.39 |  |  |  | 
37 | Cc1ccc(N2CCN(CC(O)COc3cccc(C)c3)CC2)cc1 (centres undefined) | 10.15 | -11.82 | 15.19 | 10.88 | -0.24% | -16.06 |  |  |  | 
38 | C=CCNC(=S)NCC=C | 10.5 | -8.96 | 3.32 | 27.24 | 1.09% | 2.25 |  |  |  | 
39 | CN1C(=O)CC2(C)C1=CCc1scnc12 (centres undefined) | 8.85 | 8.37 | 0.52 | 4.25 | 2.6% | -1.43 |  |  |  | 
40 | Cc1ccc2c(c1)c1ccc3c(c1n2C)C(=O)C=CC3=O | 2.62 | -23.42 | 6.78 | 6.78 | 22.6% | 22.59 |  |  |  | 
41 | NNC(=O)CNc1cccc(Br)c1 | 11.03 | 1.39 | 7.55 | 8.17 | 1.56% | -4.46 |  |  |  | 
42 | Nc1c(Cl)cc(S(N)(=O)=O)cc1S(N)(=O)=O | 4.27 | 9.37 | 1.27 | 26.17 | 17.5% | -1.7 |  |  |  | 
43 | Clc1nnc(NC2CCCCC2)c(Cl)c1Cl | -0.25 | -5.61 | 15.05 | 1.58 | 27.2% | -9.26 |  |  |  | 
44 | O=C(O)CCNC1CCCCC1 | 7.12 | -7.34 | 6.52 | 12.82 | 3.1% | -1.65 |  |  |  | 
45 | Br.CN(C)c1n/c(=N/Cc2ccco2)ss1 | 15.96 | 6 | 7.56 | 27.1 | 6.89% | -13.39 |  |  |  | 
46 | NC(CC(=O)Nc1cc(C(F)(F)F)ccc1Cl)=NO | 9.76 | -1.74 | -6.61 | 22.22 | 3.79% | -11.78 |  |  |  | 
47 | Cc1cc(N2CCN(C)CC2)n2nc(-c3ccc(Cl)cc3)nc2n1 | 10.15 | 8.53 | 12.12 | 20.83 | 5.91% | -6.75 |  |  |  | 
48 | CCOC(=O)C1C(=O)C(=O)N(C(C)C)C1C(=O)OCC (centres undefined) | 9.9 | 14.67 | -8.18 | 12.15 | 4.37% | 17.48 |  |  |  | 
49 | O=C(O)/C=C\C(=O)Nc1ccc(-c2ccccc2)cc1 | -11.84 | 13.91 | -6.62 | 15.61 | 23% | -5.96 |  |  |  | 
50 | Nc1nnc(S)n1-c1ccc(Cl)cc1 | 10.79 | -9.57 | 13.33 | -2.18 | 11.3% | -11.28 |  |  |  | 

Reference: ChEMBL document CHEMBL4296182, “CO-ADD screening of NIH NCI Diversity Set V”
